Shown is part of a subset that was picked to be rich in hits.
KDM5B inh: KDM5B demethylase inhibition. Potency, µM (top dose mostly 57.7 µM), most hits filed as inhibitors. AID 1347165. 2.6% of 220,000 active. KDM5B demethylase, FDH-coupled NADH fluorescence (FDH is formaldehyde dehydrogenase). Q9UGL1; active = well fitted inhibition curve with a large enough effect; note: 0% is about no effect; nearly all actives have a fitted effect of over 70% in size
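Coupled FDH/NAD⁺ fluorescence readout. KDM5BΔAP 200 nM final; compound titration, 10 min RT preincubation; substrate mix 12.5 µM H3K4me3, 25 µM 2-OG, 50 µM Fe(II), 100 µM ascorbate, 0.25 mM NAD⁺, 0.25 U/mL FDH; ΔRFU over 30 min.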
Numbers without * were called inactive; i = inactive. Potency is the fitted concentration of half-maximal effect.

SMILES | KDM5B inh
Cc1cc(C)n2ncc(-c3noc(C(=O)NCC(O)c4ccccc4)n3)c2n1 (stereo not given) | i
O=C(CN1Cc2nc(-c3cc4ccccc4o3)ccc2OCC1=O)N1CCCC1 | 28µM*
CN(C)C[C@@H]1CN(c2ccccn2)C[C@H]1NC(=O)NC(C)(C)C | 32µM*
COc1ccc(CN2CCc3nc(C(=O)NCc4ccncc4)oc3CC2)cc1OC | i
CCOc1ccc(S(=O)(=O)N2CCCN(C)c3ccccc32)cc1 | i
CC[C@H]1COCCN1C(=O)c1csc(Cc2ccccc2)n1 | i
COc1ccc(C(CNC(=O)c2oc3cc(C)c(Cl)cc3c2C)N2CCCCC2)cc1 (stereo not given) | i
Cc1noc(C)c1-c1cc2cc(CO)oc2c(N2CCS(=O)(=O)CC2)n1 | 35µM*
O=C(NCc1ccc(Cl)c(Cl)c1)c1ccc2c(c1)OCO2 | i
CN(C)CCNC(=O)c1nc2nc(-c3ccccc3)c(Cl)cc2n1C | 40µM*
COCCNC(=O)c1ccc2c(c1)N(C)C(CC(=O)N1CCC(O)CC1)CO2 (stereo not given) | 28µM*
CCc1noc(-c2ccn3c(CNC(=O)c4c(F)cccc4F)nnc3c2)n1 | i
CN(C)C[C@@H]1CN(c2ncccn2)C[C@H]1NC(=O)c1cc(F)ccc1Cl | 32µM*
Cc1ccccc1-n1nc(-c2c(C)nc3scc(CC(=O)NCC(C)C)n3c2=O)cc1C | 28µM*
CCOc1cc(=O)n2c(c1C(=O)N1CCCc3ccccc31)CCCC2 | i
O=C(Nc1ccc(Cl)cc1)N1CCC2(C1)C(=O)N(CCc1ccccc1)c1ccccc12 (stereo not given) | i
CCCN(Cc1cccs1)C(=O)Nc1ccccc1OC | i
CCOC(=O)C1=CN(c2ccc(F)cc2)C=C(C(=O)OCC)C1c1cccc(C(F)(F)F)c1 | i
COc1ccc(C(=O)N2CCc3nc(-c4ccc(Cl)cc4)nc(-c4ccccc4)c3C2)cc1 | i
Cc1nn2c(c1-c1ccccc1[S+](C)(=O)[O-])N(Cc1ccccc1)CCC2 | i
O=c1c2ccccc2nc(-c2ccc(Cl)cc2)n1CCCCOc1ccc(F)cc1 | i
CC(Nc1ccc(-c2nc(CCCc3ccccc3)no2)cn1)c1cnn(C)c1 (stereo not given) | 28µM*
COc1ccc(S(=O)(=O)N2CCN(c3cc(N4CCOCC4)nc(C)n3)CC2)c(C)c1C | i
CCOC(=O)c1sc(N)c(C#N)c1COC(=O)C12CC3CC(CC(O)(C3)C1)C2 | i
Cc1ccc(N2CCC(NC(=O)CC(C)C)C2=O)cc1C (stereo not given) | i
SMILES | KDM5B inh
Clc1ccc(Oc2cc(-c3nc4ccccc4s3)c3ccccc3n2)cc1 | i
CC(C)n1nc(OC(C)(C)C(=O)NCCOc2ccccc2)c2cc(CN3CCOCC3)ccc21 | 28µM*
Cc1nc(-c2c3n(c(=O)n(CC(=O)Nc4cccc(C(F)(F)F)c4)c2=O)CCCC3)no1 | i
CC(C)NC(=O)c1cc(Br)cn2ccnc12 | 40µM*
CN(C(=O)CCc1ncc(-c2ccccc2)o1)C1CCS(=O)(=O)C1 (stereo not given) | i
Cc1ccc(CN(C)C(=O)c2cc(-c3cccnc3)nc3ccccc23)o1 | i
COc1ccc(-c2cc(N3CCCC(NC(=O)c4cccc(F)c4)C3)n[nH]2)cc1 (stereo not given) | i
CC1CCCC(NC(=O)c2ccccc2SCC#N)C1 (stereo not given) | i
O=C(CCc1ccsc1)N(Cc1ccco1)C1CC1 | i
Cc1nc([C@H]2CCN(Cc3ccccc3)C[C@H]2NC(=O)C2CCOCC2)n[nH]1 | i
CCOc1cccc(-c2nc(C3CCOC3)no2)c1 (stereo not given) | i
CC(=O)C1(C)CC2(CC(COCC(C)C)OC2=O)C(=O)O1 (stereo not given) | i
COc1cccc(CN2CCC3(CC2)NC(=O)c2ccccc2O3)c1 | i
O=C(NCc1nnc2ccc(-c3ccccc3)nn12)c1cc(F)ccc1Cl | 18µM*
COc1ccc(-c2cc3c(nc2-c2ccccc2)nc(C(=O)NCCN(C)C)n3C)cn1 | i
CN(Cc1nc(-c2cccc(Cl)c2)no1)C1CCOCC1 | i
CN1CCN(C(=O)Cn2c(=O)c3c(ncn3Cc3ccccc3)n(Cc3ccccc3)c2=O)CC1 | i
CC(=O)N1CCN(C(=O)C(=O)Nc2cccc3[nH]ccc23)CC1 | i
COc1ccc(C(=O)Nc2ccc(NS(=O)(=O)c3ccc4c(c3)OCCCO4)cc2)cc1 | i
Cn1cc(C=O)c(-c2ccc3c(c2)OCCCO3)n1 | i
O=C(OC1CCCCC1=O)c1cccc(Br)c1 (stereo not given) | i
COc1cccc(CC(=O)N2CCCC3(C2)NC(=O)N(Cc2ccc(C)cc2)C3=O)c1 (stereo not given) | i
Cc1ccc(C(=O)NCCc2nc3cc(NC(=O)c4ccccc4C)ccc3n2C)cc1F | i
COC[C@@H]1CN(c2cnccn2)C[C@H]1C(=O)NCCc1cccnc1 | 25µM*
Cc1cn2nc(C(=O)N3CCC(NC(=O)c4ccc(C)c(F)c4)CC3)cc2c(=O)[nH]1 | i
O=C(C[C@@H]1CCNC[C@@H]1Cc1cc(CN2CCOCC2)on1)N1CCC(Cc2ccccc2)CC1 | i
CC(=O)N1CCCN(c2cc(Cl)nc3ccnn23)CC1 | i
CCn1ncc(Br)c1C(=O)Nn1c(C)nc2sc3c(c2c1=O)CCC(C)C3 (stereo not given) | i
CCOc1cc(/C=C/C(=O)c2cccc(Cl)c2)cc(Cl)c1O | i

Compound activity deposited in PubChem by National Center for Advancing Translational Sciences (NCATS).
